# Like-named read-outs stand apart in the source and are kept apart here.
# Assays:
# Set-up in all cases: species or system human, MV4-11 + K-562 + COLO205 + SK-N-BE2 + OVCAR-8
# [1] = test system: HSP90AA1; details: read-out: apparent Kd; compound concentrations: 100 nM and 1000 nM (sheet 'Samples'), CATDS: 0.146358991547622; n = 1
# [2] = test system: HSP90B1; details: read-out: apparent Kd, n = 1
# [3] = test system: HSPE1; details: read-out: apparent Kd; compound concentrations: 100 nM and 1000 nM (sheet 'Samples'), CATDS: 0.26644464467786899; n = 1
# [4] = test system: PGK1; details: read-out: apparent Kd; compound concentrations: 100 nM and 1000 nM (sheet 'Samples'), CATDS: 0.56711536004942897; n = 1
# [5] = test system: PKM; details: read-out: apparent Kd; compound concentrations: 100 nM and 1000 nM (sheet 'Samples'), CATDS: 0.16665150952337399; n = 1
# [6] = test system: GSK3A; details: read-out: apparent Kd, n = 1
# [7] = test system: GSK3B; details: read-out: apparent Kd, n = 1
# [8] = test system: PRKCA; details: read-out: apparent Kd; compound concentrations: 100 nM and 1000 nM (sheet 'Samples'), CATDS: 0.195929094272485; n = 1
# [9] = test system: PRKCB; details: read-out: apparent Kd; compound concentrations:100 nM and 1000 nM (sheet 'Samples'); n = 1
# [10] = test system: PRKCD; details: read-out: apparent Kd, n = 1
# [11] = test system: PRKCQ; details: read-out: apparent Kd; compound concentrations:100 nM and 1000 nM (sheet 'Samples'); n = 1
# [12] = test system: RPS6KA6; details: read-out: apparent Kd; compound concentrations:100 nM and 1000 nM (sheet 'Samples'); n = 1
# [13] = test system: RPS6KB1; details: read-out: apparent Kd; compound concentrations:100 nM and 1000 nM (sheet 'Samples'); n = 1
# [14] = test system: IARS; details: read-out: apparent Kd; compound concentrations:100 nM and 1000 nM (sheet 'Samples'); n = 1
# [15] = test system: IRAK3; details: read-out: apparent Kd; compound concentrations:100 nM and 1000 nM (sheet 'Samples'); n = 1
# [16] = test system: STK16; details: read-out: apparent Kd; compound concentrations:100 nM and 1000 nM (sheet 'Samples'); n = 1
# [17] = test system: MAPKAPK2; details: read-out: apparent Kd; compound concentrations:100 nM and 1000 nM (sheet 'Samples'); n = 1
# [18] = test system: MDN1; details: read-out: apparent Kd, n = 1
# [19] = test system: MYLK3; details: read-out: apparent Kd; compound concentrations:100 nM and 1000 nM (sheet 'Samples'); n = 1
# [20] = test system: NQO2; details: read-out: apparent Kd; compound concentrations:100 nM and 1000 nM (sheet 'Samples'); n = 1
# [21] = test system: SMC4; details: read-out: apparent Kd; compound concentrations:100 nM and 1000 nM (sheet 'Samples'); n = 1
# [22] = test system: ILK; details: read-out: apparent Kd, n = 1
# [23] = test system: MAPK10; details: read-out: apparent Kd; compound concentrations: 100 nM and 1000 nM (sheet 'Samples'), CATDS: 0.50898583433438105; n = 1
# [24] = test system: HCK; details: read-out: apparent Kd; compound concentrations: 100 nM and 1000 nM (sheet 'Samples'), CATDS: 0.18431163144464899; n = 1
# [25] = test system: MAPK14; details: read-out: apparent Kd; compound concentrations: 100 nM and 1000 nM (sheet 'Samples'), CATDS: 0.18472106160443499; n = 1
# [26] = test system: RET; details: read-out: apparent Kd; compound concentrations: 100 nM and 1000 nM (sheet 'Samples'), CATDS: 0.22274296302997099; n = 1
# [27] = test system: YES1; details: read-out: apparent Kd; compound concentrations: 100 nM and 1000 nM (sheet 'Samples'), CATDS: 0.26066512285863302; n = 1
# [28] = test system: PKN3; details: read-out: apparent Kd; compound concentrations:100 nM and 1000 nM (sheet 'Samples'); n = 1
# [29] = test system: PRKX; details: read-out: apparent Kd; compound concentrations:100 nM and 1000 nM (sheet 'Samples'); n = 1
# [30] = test system: ROCK2; details: read-out: apparent Kd; compound concentrations:100 nM and 1000 nM (sheet 'Samples'); n = 1
# [31] = compound concentrations:100 nM and 1000 nM (sheet 'Samples')
compound,measurement,setting,value
Cn1cc(C2=C(c3ccccc3C(F)(F)F)C(=O)NC2=O)c2ccccc21 [RO0317717-000],potency estimated from few doses,[1],1.69 µM
same,potency estimated from few doses,"[2]; compound concentrations: 100 nM and 1000 nM (sheet 'Samples'), CATDS: 0.15036452413929899",1.53 µM
same,potency estimated from few doses,[3],0.337 µM
same,potency estimated from few doses,[4],0.0871 µM
same,potency estimated from few doses,[5],1.09 µM
COc1cccc(C2=C(c3cn(C)c4ccccc34)C(=O)NC2=O)c1 [RO0318649-000],potency estimated from few doses,[6]; [31],0.802 µM
same,potency estimated from few doses,"[7]; compound concentrations: 100 nM and 1000 nM (sheet 'Samples'), CATDS: 0.44424601969869798",1.34 µM
CN(C)CC1CCn2c(c(C3=C(c4cn(C)c5ccccc45)C(=O)NC3=O)c3ccccc32)C1 (stereo not shown) [RO0318830-000],potency estimated from few doses,[6]; [31],0.0438 µM
same,potency estimated from few doses,[7]; [31],0.0534 µM
same,potency estimated from few doses,[8],0.0302 µM
same,potency estimated from few doses,[9],0.0885 µM
same,potency estimated from few doses,[10]; [31],0.0345 µM
same,potency estimated from few doses,[11],0.123 µM
same,potency estimated from few doses,[12],0.0568 µM
same,potency estimated from few doses,[13],1.6 µM
CN1CCN(Cc2ccc(-c3cc4ncnc(Nc5ccc(OCc6cccc(F)c6)c(Cl)c5)c4s3)o2)CC1 [GW784684X],potency estimated from few doses,[14],1.61 µM
Cn1cc(C2=C(c3cccc(OC[C@H](O)CO)c3)C(=O)NC2=O)c2ccccc21 [RO3206173-000],potency estimated from few doses,"[6]; compound concentrations: 100 nM and 1000 nM (sheet 'Samples'), CATDS: 0.54568324377959498",0.00606 µM
same,potency estimated from few doses,"[7]; compound concentrations: 100 nM and 1000 nM (sheet 'Samples'), CATDS: 0.46137484559858299",0.00849 µM
Cl.Cn1cc(C2=C(c3ccc(N)cc3)C(=O)NC2=O)c2ccccc21 [RO0317373-001],potency estimated from few doses,"[6]; compound concentrations: 100 nM and 1000 nM (sheet 'Samples'), CATDS: 1",0.866 µM
COc1cc(C=NNc2ncnc3c2cnn3-c2ccccc2)ccc1O [GW513184X],potency estimated from few doses,[15],1.31 µM
same,potency estimated from few doses,[16],1.95 µM
Cn1cc(C2=C(c3c4n(c5ccccc35)CCN(C(N)=S)C4)C(=O)NC2=O)c2ccccc21 [RO0319377-000],potency estimated from few doses,[6]; [31],0.427 µM
same,potency estimated from few doses,"[7]; compound concentrations: 100 nM and 1000 nM (sheet 'Samples'), CATDS: 0.32462654335000002",0.259 µM
same,potency estimated from few doses,[17],1.83 µM
same,potency estimated from few doses,[18]; [31],1.47 µM
same,potency estimated from few doses,[19],1.64 µM
same,potency estimated from few doses,[20],1.55 µM
same,potency estimated from few doses,[21],2.13 µM
Cn1cc(C2=C(c3cn(C)c4cc(Cl)ccc34)C(=O)NC2=O)c2ccccc21 [RO0317597-000],potency estimated from few doses,"[22]; compound concentrations: 100 nM and 1000 nM (sheet 'Samples'), CATDS: 0.49132594031882498",1.59 µM
same,potency estimated from few doses,[23],1.48 µM
COc1cc(Nc2nccc(-c3c(-c4cccc(NC(=O)c5c(F)cccc5F)c4)nn4ccccc34)n2)cc(OC)c1OC [GSK323521A],potency estimated from few doses,[24],1.57 µM
same,potency estimated from few doses,[25],1.56 µM
same,potency estimated from few doses,"[18]; compound concentrations: 100 nM and 1000 nM (sheet 'Samples'), CATDS: 0.171379045218121",1.86 µM
same,potency estimated from few doses,[26],1.07 µM
same,potency estimated from few doses,[27],0.812 µM
O=C(Nc1n[nH]c2nc(-c3ccco3)ccc12)C1CC1 [SB-743899],potency estimated from few doses,"[6]; compound concentrations: 100 nM and 1000 nM (sheet 'Samples'), CATDS: 0.54830406508791196",1.39 µM
same,potency estimated from few doses,"[10]; compound concentrations: 100 nM and 1000 nM (sheet 'Samples'), CATDS: 0.45951776162212499",1.99 µM
COc1cc(C2=NC(c3ccc(Cl)cc3F)C(C(=O)Nc3ccc4[nH]ncc4c3)=C(C)N2)ccn1.O=C(O)C(F)(F)F (stereo not shown) [GSK534911A],potency estimated from few doses,[2]; [31],1.11 µM
same,potency estimated from few doses,[28],1.83 µM
same,potency estimated from few doses,[29],1.32 µM
same,potency estimated from few doses,[30],0.22 µM
COC(=O)Nc1nc2cc(Oc3ccc(NC(=O)Nc4cc(C(F)(F)F)ccc4Cl)cc3)ccc2[nH]1.Cl [GW697465A],potency estimated from few doses,[2]; [31],1.22 µM
same,potency estimated from few doses,[22]; [31],2.22 µM
